Experimental data taken from PubChem BioAssay.

test: compound binding in COS7 lysate, probe aLAP1, primary screen, cell lysate, small-molecule microarray (AID 1124); settings: probe aLAP1, fluorescence, higher = more signal;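 note: lysate comes from COS7 cells expressing LAP1 and is applied at 0.3 µg/mL; score merges spot fluorescence near 667 nm with signal-to-noise over triplicate slides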

SMILES	composite z-score
C[C@@H]1ON(c2ccccc2)[C@H](c2ccccc2)[C@H]1C(=O)N1C(=O)OC[C@H]1Cc1ccccc1	-0.0985
COCCCNC(=O)[C@@H]1c2ccccc2C(=O)N(c2ccc(C)cn2)[C@H]1c1ccc(CO)cc1	-0.721
CC(=O)NCCCC[C@@H]1NC(=O)[C@H]2C[C@@H](C(=O)NCCCCCN)[C@@H](c3cccc(OCCO)c3)N2C1=O	0.2
C=CCOC(=O)[C@@H]1[C@H]2C(=O)O[C@H](c3ccccc3)[C@H](c3ccccc3)N2[C@H](c2ccc(OCCOC(=O)[C@H]3C[C@H]4C(=O)N[C@@H](Cc5ccccc5)C(=O)N4[C@H]3c3cccc(OCCO)c3)cc2)[C@@]12C(=O)Nc1ccc(I)cc12	0.331
O=C(Nc1cc(Br)ccc1C(=O)NCc1cccc(O)c1)c1ccccc1	0.808
CC(C)CCC[C@@H](C)[C@H]1CC[C@@]2(C)C3=C(CC[C@]12C)[C@@]1(C)CC[C@H](OC(=O)C(C)(C)C)C(C)(C)C1CC3 (stereo not given in full)	-0.0838
COC(=O)[C@@]1(Cc2ccccc2)[C@H]2c3cc(C(=O)N(C)C)n(Cc4ccc(O)c(OC)c4)c3C[C@H]2CN1C(=O)c1ccccc1	0.091
CC(C)C[C@H]1NC(=O)[C@H](C)NC(=O)[C@@]23C(=O)N[C@@H](Cc4ccccc4)C2[C@H](C)[C@@]2(C)O[C@H]2C3/C=C/C/C=C\CNC1=O (stereo not given in full)	-0.229
NCCCCCCNC(=O)[C@H]1C[C@H]2C(=O)N3CCC[C@H]3C(=O)N2[C@H]1c1ccc(O)cc1	0.597
COC(=O)C(CC#Cc1ccc2c(c1)[C@]1(C(=O)N2)[C@H](c2ccc(OCCO)cc2)N2[C@H](c3ccccc3)[C@H](c3ccccc3)OC(=O)[C@H]2[C@@H]1C(=O)O)C(=O)OC	0.26
O=C1O[C@H](c2ccccc2)[C@H](c2ccccc2)N2[C@H]1[C@@H](C(=O)N1CCN(c3ncccn3)CC1)[C@]1(C(=O)Nc3ccc(C#CCCO)cc31)[C@H]2c1ccc(OCCO)cc1	0.924
NC(=O)NCC#Cc1ccc2c(c1)[C@]1(C(=O)N2)[C@H](c2ccc(OCCO)cc2)N2[C@H](c3ccccc3)[C@H](c3ccccc3)OC(=O)[C@H]2[C@@H]1C(=O)N1CCCCCCC1	0.669
CN(C)C(=O)[C@@]1(CCS(=O)(=O)c2ccccc2)N=C(c2ccc(OCCCO)cc2)O[C@H]1c1ccccc1CN=[N+]=[N-]	0.527
COc1ccc(CCNC(=O)[C@@H]2c3ccccc3C(=O)N(Cc3ccccc3C(F)(F)F)[C@H]2c2ccc(CO)cc2)cc1	0.57
O=C1O[C@H](c2ccccc2)[C@H](c2ccccc2)N2[C@H]1[C@@H](C(=O)NC[C@H](O)c1ccccc1)[C@]1(C(=O)Nc3ccccc31)[C@H]2c1ccccc1OCCO	0.571
C=C(CCCC)/C(=C/C[C@H](OC(=O)c1ccncc1)c1ccc(CO)o1)c1cc(C(=O)OC)ccc1OC	0.51
CCCCCCCCCCC(O)C1C=CC2C(=O)NC(=O)C2N1Nc1ccccn1 (stereo not given)	-0.0065
COC(=O)[C@@]1(Cc2ccc(OC)cc2)[C@H]2c3cc(C(=O)N4CCCC4)n(Cc4ccc(C)o4)c3C[C@H]2CN1C(=O)c1ccccc1	0.0793

SMILES	composite z-score
C=C(/C(=C/C[C@@H](OC(=O)c1ccncc1)c1cccc(OCCO)c1)c1cc(C(=O)OC)ccc1OC)C(C)C	0.763
CCOC(=O)C[C@H]1[C@H](OC(=O)Cc2ccc3c(c2)OCO3)[C@@H](NC(=O)c2ccccc2)c2cc(OCCCO)ccc2N1C(=O)c1ccccc1	0.379
CCCC=C(CCC)[C@@H](NS(=O)(=O)c1ccccc1)c1ccc(C(F)(F)F)cc1	0.17
C=C[C@H](C)[C@H](OC(=O)Nc1ccc(SC)cc1)c1ccc(O)c2ccccc12	-0.0167
CC1(C)[C@@H]2CC(C(O)C3C=CC4C(=O)N(c5ccccc5)C(=O)C4N3Nc3ccccc3F)=C[C@@H]1C2 (stereo not given in full)	0.405
COC(=O)c1ccc(OC)c(/C=C\CC(CCc2ccccc2)OC(=O)c2ccncc2)c1 (stereo not given)	0.863
O=C1C2C=CC(C(O)c3ccc(Br)cc3)N(Nc3ccccc3)C2C(=O)N1c1ccccc1 (stereo not given)	0.189
COCCOC(=O)N1C(=O)[C@@]2(c3cc(C#Cc4ccc(OC)cc4)ccc31)[C@H](C(=O)N1CCc3cc(OC)c(OC)cc3C1)[C@H]1C(=O)O[C@H](c3ccccc3)[C@H](c3ccccc3)N1[C@@H]2c1ccc(OCCO)cc1	0.0459
C=CCC(OC(C)=O)[C@@H]1[C@@H](N(Cc2ccc(-c3cccc(C(F)(F)F)c3)o2)C(=O)c2cccc3ccccc23)c2cc(OCCCO)ccc2N1C(=O)c1ccc(-c2ccccc2)cc1 (stereo not given in full)	-0.272
CCCN1C(=O)[C@@]2(Cc3ccccc3)N=C(c3ccc(OCCCO)cc3)O[C@H]2c2ccccc21	0.688
O=C1c2ccccc2[C@](Cc2ccccc2I)(C(=O)NCC(F)(F)F)[C@H](c2ccc(CO)cc2)N1Cc1ccccc1	0.321
COc1ccc([Si](C)(C)[C@@H]2[C@@H](CC(=O)N(CCO)Cc3ccccc3)O[C@]3(C(=O)N(C)c4c(Br)cc(C)cc43)[C@H]2C)cc1	0.231
CCOC(=O)C[C@H]1[C@H](OC(=O)Cc2ccc3c(c2)OCO3)[C@@H](NC(=O)c2ccccc2)c2cc(OCCCO)ccc2N1C(=O)c1ccc2ccccc2n1	-0.145
COC(=O)[C@]1(Cc2ccccc2CN=[N+]=[N-])N=C(c2ccc(OCCCO)cc2)O[C@@H]1c1ccccc1	-0.779
CN(C)CCCC[C@@H]1NC(=O)[C@H]2C[C@@H](C(=O)NCCCCCCNC(=O)CS)[C@@H](c3ccc(O)cc3)N2C1=O	0.957
O=C(O)[C@]1(CCS(=O)(=O)c2ccccc2)N=C(c2ccc(OCCCO)cc2)O[C@@H]1c1ccccc1	0.341
C=CCC(OC(C)=O)[C@@H]1[C@@H](N(Cc2cccc3ccccc23)C(=O)c2ccc(C)cc2)c2cc(OCCCO)ccc2N1C(=O)c1ccc2ccccc2c1 (stereo not given in full)	-0.27
